Key:
Conditions in all cases: concentration: 1 μM, replicates: in singlicate; n = 1
RIPK4 = tested on: RIPK4
RIPK5 = tested on: RIPK5
ROCK1 = tested on: ROCK1
ROCK2 = tested on: ROCK2
ROS1 = tested on: ROS1
[1] = tested on: RPS6KA4(Kin.Dom.1-N-terminal)
[2] = tested on: RPS6KA4(Kin.Dom.2-C-terminal)
[3] = tested on: RPS6KA5(Kin.Dom.1-N-terminal)
[4] = tested on: RPS6KA5(Kin.Dom.2-C-terminal)
[5] = tested on: T1, RSK1(Kin.Dom.1-N-terminal)
T1 construct: gene RPS6KA1
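Note: KINOMEscan kinase panel screen.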

Compound	%Inh (RIPK4) [%]	%Inh (RIPK5) [%]	%Inh (ROCK1) [%]	%Inh (ROCK2) [%]	%Inh (ROS1) [%]	%Inh [1] [%]	%Inh [2] [%]	%Inh [3] [%]	%Inh [4] [%]	%Inh [5] [%]
COc1ccc(Nc2nccc(N3CCC(NC(=O)C(C)c4ccc(Cl)cc4)CC3)n2)cc1 (stereo not drawn) [GSK1379812]	0	0	15	16	40	19	0	3	42	2
Cc1nccc(-c2c(-c3ccc(F)cc3)ncn2CCCN2CCOCC2)n1.Cl [SB-282975]	33	13	0	0	23	100	15	5	8	0
CC(=O)c1cccc(NC(=O)NC2CCN(c3ccnc(Nc4ccc(F)cc4)n3)C2)c1 (stereo not drawn) [GSK1379710]	15	4	0	22	3	0	0	0	29	21
Cc1ccc(NC(=O)Nc2ccc(Cl)c(C(F)(F)F)c2)cc1-c1ccc(C(=O)Nc2ccncc2)cc1 [GSK1398470]	0	0	0	0	14	0	0	17	0	2
COc1ccc(Nc2nccc(N3CCC(NC(=O)C(C)c4ccc(Cl)cc4)C3)n2)cc1 (stereo not drawn) [GSK1379735]	4	12	11	4	17	5	0	21	0	31
Cn1cnc2c(N)ncnc21 [SKF-97623]	0	0	38	26	0	0	0	0	0	23
COc1ccc(Nc2nccc(-c3ccc(NC(=O)c4cc5cc(F)ccc5[nH]4)cc3)n2)cc1 [GSK1229496]	0	0	18	10	26	0	0	0	0	13
Cc1cnc(N)c(/C=C/c2cncc(C(=O)NCCc3ccc(Cl)cc3Cl)c2)c1.Cl [GSK190937]	0	0	71	45	3	4	0	22	0	9
CNC(=O)c1ccc(C)c(-n2c(C)cc(OCc3ccc(F)cc3F)c(Br)c2=O)c1	0	0	0	0	15	67	0	0	0	0
O=C(Nc1n[nH]c2nc(-c3cccs3)c(Br)cc12)C1CCCC1 [SB-743341]	0	34	0	0	21	4	25	4	7	0
COc1ccc(CSc2nnc(-c3ccc4c(c3)CCO4)o2)cc1	0	0	0	0	0	0	0	0	1	0
O=C1NC(=O)C(c2ccc(Cl)cc2)=C1Nc1cccc(Cl)c1 [SB-317651]	46	0	7	0	0	86	0	1	0	12
COC(=O)C(NC(=O)NC1CCN(c2ccnc(Nc3ccc(F)cc3)n2)C1)c1ccccc1 (stereo not drawn) [GSK1379712]	13	22	31	37	12	0	0	0	22	22
CCn1c(-c2c(N)noc2C)nc2cnccc21 [SB-737856]	25	0	0	0	0	12	0	6	23	28
CS(=O)(=O)CCNCc1nc(-c2ccc3ncnc(Nc4ccc(OCc5ccccc5)c(Cl)c4)c3c2)cs1.Cl [GW582764]	1	0	45	38	0	17	0	3	0	25
CS(=O)(=O)Cc1ccc(Nc2nccc(-c3c(-c4cccc(NC(=O)C5CCCCC5)c4)nn4ncccc34)n2)cc1 [GSK350559]	44	39	37	21	21	0	35	0	16	11
COC(=O)C(Cc1ccccc1)NC(=O)NC1CCN(c2ccnc(Nc3ccc(F)cc3)n2)C1 (stereo not drawn) [GSK1379714]	0	15	9	20	24	14	0	1	18	6

Compound	%Inh (RIPK4) [%]	%Inh (RIPK5) [%]	%Inh (ROCK1) [%]	%Inh (ROCK2) [%]	%Inh (ROS1) [%]	%Inh [1] [%]	%Inh [2] [%]	%Inh [3] [%]	%Inh [4] [%]	%Inh [5] [%]
Cc1ccc(NC(=O)Nc2ccccc2)cc1-c1ccc(C(=O)Nc2ccncc2)cc1 [GSK1398471]	1	0	0	0	0	3	0	13	0	15
CC(=O)c1c(C)c2cnc(Nc3ccc(N4CCNCC4)cn3)nc2n(C2CCCC2)c1=O	0	0	0	0	0	15	0	0	0	14
O=C(Nc1n[nH]c2nc(-c3ccco3)c(Br)cc12)C1CCN(Cc2ccccc2)C1.O=C(O)[C@H](O)[C@@H](O)C(=O)O (stereo not drawn) [SB-742034]	17	29	0	0	5	11	12	0	16	17
CCc1ccc(-c2ccc3c(c2)-c2n[nH]cc2S(=O)(=O)N3C)cc1	0	0	0	0	0	2	0	0	0	0
O=c1cc(N2CCOCC2)nc2n(Cc3cccc(Cl)c3Cl)c3ccccc3n12 [GSK2299009]	16	0	10	0	38	24	0	16	2	31
COc1cccc(NC(=O)Nc2ccc(C)c(-c3ccc(C(=O)Nc4ccncc4)cc3)c2)c1 [GSK1398474]	23	0	0	0	0	18	0	12	40	16
CC(=O)c1c(C)c2cnc(Nc3ccn(C)n3)nc2n(C2CCCC2)c1=O	0	0	0	0	4	0	0	0	3	0
CC(C)c1ccc(O)cc1Nc1ccnc2ccc(C(F)(F)F)cc12 [GW482059]	0	0	86	26	0	11	0	23	0	0
COc1ccc(CSc2nnc(-c3ccc4nccn4c3)o2)cc1C(F)(F)F	0	0	14	0	3	11	21	22	1	18
COc1cccc(C2=C(Nc3cc(Cl)c(O)c(Cl)c3)C(=O)NC2=O)c1 [SB-390767]	13	7	11	11	0	5	0	6	18	0
Cc1c(Cn2c3ccccc3n3c(=O)cc(N4CCOCC4)nc23)cccc1C(F)(F)F [GSK2306394]	3	0	0	4	0	13	0	15	0	0
O=C(Nc1n[nH]c2nc(-c3cccs3)c(Br)cc12)C1CC1 [SB-735297]	7	3	0	0	6	0	8	10	4	14
Cn1cncc1C(=O)NC1CCN(c2ccnc(Nc3ccc(F)cc3)n2)C1 (stereo not drawn) [GSK1379717]	33	20	0	19	0	0	0	0	0	16
Cc1cccc2c(-c3ccncn3)c(-c3ccc(F)cc3)nn12 [GW515532]	8	0	3	13	0	0	0	21	0	0
COC(=O)c1cccc(NC(=O)NC2CCN(c3ccnc(Nc4ccc(OC)cc4)n3)C2)c1 (stereo not drawn) [GSK1379746]	13	0	2	44	0	14	0	17	0	3
COc1cc2ncnc(Nc3cccc(Br)c3)c2cc1OC.Cl [GI230329]	5	8	37	33	28	8	0	0	2	0
CNc1nc(-c2ccc3c(N)n[nH]c3c2)cc(N2C[C@@H](C(=O)Nc3ccccc3)CC[C@H]2C)n1 [GSK2298859]	0	0	–	61	36	22	0	29	50	0

Source: publication PMC5540273 (PLoS ONE, 2017)
